# Measurements reported in PubChem BioAssay (EPA / NIEHS).
# Active and inactive are the calls of the source. The calls were made as follows: active = hit-call score of the fitted dose curve at least 0.9, where 1 is the maximum; inactive = score below 0.9.
# Experiment: Tanguay_ZF_120hpf_MUSC: Oregon State University Tanguay Lab 120 Hour Post-fertilization zebrafish Assay for Muscle Malformation (AID 2284401)
# How it was run: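 Scored as a binary brightfield endpoint at 120 hpf, fitted versus DMSO. Single dechorionated wild-type (Tropical 5D) zebrafish embryos per well, statically exposed at 28C from 6 hpf onward with final DMSO 0.64%.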
smiles,measurement,value
OCC(O)CC(F)(F)C(F)(F)C(F)(F)C(F)(F)C(F)(F)C(F)(F)C(F)(F)C(F)(F)F (stereo unspecified),outcome,inactive
